# Bioassay records as filed in PubChem.
# S-ASM inh: human S-ASM enzyme inhibition | placental ASM, HMU-PC fluorogenic substrate, 60 min | Potency, µM (titrated, usually from 57.5 µM), for inactives: top-dose activity change, negative = inhibition, hits mostly inhibitors | actives 0.006% (n = 340,000) | AID 504937; note: potency is the fitted concentration of half-maximal effect
# Target sequence (P17405 47-631 limits assumed): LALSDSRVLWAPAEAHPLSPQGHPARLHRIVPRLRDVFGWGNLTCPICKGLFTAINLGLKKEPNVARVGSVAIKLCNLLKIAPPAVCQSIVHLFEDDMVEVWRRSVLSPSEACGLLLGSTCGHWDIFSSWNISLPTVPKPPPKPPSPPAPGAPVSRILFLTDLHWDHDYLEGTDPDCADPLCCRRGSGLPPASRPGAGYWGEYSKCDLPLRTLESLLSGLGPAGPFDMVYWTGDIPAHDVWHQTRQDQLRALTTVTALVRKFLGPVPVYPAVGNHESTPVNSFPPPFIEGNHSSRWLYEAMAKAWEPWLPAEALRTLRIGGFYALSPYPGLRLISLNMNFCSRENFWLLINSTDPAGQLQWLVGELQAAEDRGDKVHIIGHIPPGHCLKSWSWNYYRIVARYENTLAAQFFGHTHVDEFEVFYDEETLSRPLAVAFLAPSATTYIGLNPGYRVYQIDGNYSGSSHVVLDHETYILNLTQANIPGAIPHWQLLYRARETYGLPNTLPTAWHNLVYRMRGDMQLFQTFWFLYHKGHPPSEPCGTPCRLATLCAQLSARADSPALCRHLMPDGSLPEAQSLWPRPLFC
#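 qHTS format. ASM enzyme prepared from human placenta hydrolyses the fluorogenic substrate HMU-PC0 (9 uM final) over 60 min at 37 °C after a 10 min compound preincubation.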
# DT40 TDP1 CPT: growth inhibition of DT40 Tdp1-/-;hTDP1 cells with camptothecin (screen for TDP1 inhibitors); chicken DT40 Tdp1-/-;hTDP1 cells + 20 nM CPT, ATP luminescence, 48 h; actives 12% (n = 420,000); Potency, µM (titrated, usually from 46.2 µM), without a hit: top-dose activity change, negative = growth inhibition, actives largely listed as inhibitors; note: potency is the fitted concentration of half-maximal effect; % is set by controls: 0 for no effect and ±100 for the full control effect; nearly all actives have a fitted effect of over 55% in size
#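 Chicken DT40 Tdp1-/- cells complemented with human TDP1, 400 cells/well, exposed to compounds plus 20 nM camptothecin for at least 48 h at 37 C; viability read as ATP content by CellTiter-Glo luminescence.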
# TDP1 cell noCPT: qHTS for Inhibitors of human tyrosyl-DNA phosphodiesterase 1 (TDP1): qHTS in cells in absence of CPT; DT40 Tdp1-/- hTDP1 cells, no CPT, ATP luminescence, 48 h; actives 15% (n = 420,000); AID 686978, 2013; Potency, µM (doses to about 46.2 µM), for the others: at the highest dose activity change, negative = growth inhibition, most hits filed as inhibitors; note: potency is the fitted concentration of half-maximal effect; % is set by controls: 0 for no effect and ±100 for the full control effect; nearly all actives have a fitted effect of over 55% in size
#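 Growth kinetics read by CellTiter-Glo luminescence after ≥48 hr at 37 °C. Cells: DT40 Tdp1-/- stably carrying human TDP1, 400 per well, compound exposure in the absence of CPT (DMSO vehicle).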
# IL-1B inflam inh: blocks inflammasome-driven IL-1 beta release. THP-1 LPS/ATP IL-1B secretion, AlphaLISA, 16 h; hits give low values. activity change, % at 57.5 µM. actives 4.7% (n = 360,000). AID 743279; in the data active = activity change below about -50%; inconclusive = mostly about -30% to -49%; note: % is set by controls: 0 for no effect and ±100 for the full control effect
#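 THP-1 cells pretreated 1 hr with compounds (up to 57.5 uM final), then stimulated with LPS (250 ng/mL final) plus ATP (1.25 mM final); secreted IL-1B measured by AlphaLISA after 16 hr, decreased signal indicating inhibition.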
# TGFb SMAD3 inh: inhibitors of TGF-b signaling. Potency, µM (highest dose often 46.1 µM), for the others: at the highest dose activity, negative = inhibition, most hits filed as inhibitors. HepG2 CAGA-GFP TGF-b/SMAD3 reporter, GFP fluorescence, 18 h; TGF-beta stimulated, 500 pg/mL final. AID 588855. actives 1.2% (n = 410,000); note: potency is the fitted concentration of half-maximal effect; % is set by controls: 0 for no effect and ±100 for the full control effect; nearly all actives have a fitted effect of over 65% in size
#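 GFP signal (ex488/em500-530) from TGF-beta-stimulated HEPG2 CAGA-GFP cells, 500 pg/mL final, 18 h at 37 degrees C in DMEM plus 1% FBS, normalized to unstimulated and DMSO-stimulated controls.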
# HepG2 viability: counter-screen for TGF-b inhibitors: cytotoxicity in HepG2 cells; HepG2 CAGA-GFP viability, ATP luminescence, 18 h; Potency, µM (highest dose often 46.1 µM), for inactives: at the top dose activity change, negative = cytotoxicity, actives largely listed as cytotoxic; actives 0.76% (n = 410,000); AID 588856; note: potency is the fitted concentration of half-maximal effect
#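 CellTiter-Glo luminescence gave cytotoxicity after 18 hours at 37 degrees C. The cells were HepG2 CAGA-GFP in 1% FBS DMEM, stimulated with 500 pg/mL TGF-beta after compound addition. %Activity was normalised to no-cell wells (complete cell-killing) and DMSO (no toxicity), and curves were fitted and classified.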
# An asterisk follows results filed as active; ? = inconclusive; nt = no result shown; [ ] = dose if it differs, or a comment. Compounds with a hit are over-represented: about 19% of the library has one in this group of screens. Unless noted, calls come from the whole dose curve; as a rule, active = well fitted curve in the direction sought with a large enough effect; inconclusive = small, poorly fitted or top-dose-only effect, or another doubt; inactive = no such curve, though single readings can be large; an effect the other way counts as inactive or inconclusive.
SMILES,S-ASM inh,DT40 TDP1 CPT,TDP1 cell noCPT,IL-1B inflam inh,TGFb SMAD3 inh,HepG2 viability
COc1ccc(C(=O)C=Cc2ccc3c(c2)OCO3)cc1OC,nt,-21.2%,?,-23.1,6.0%,-22.5%
COc1ccc(CCN(Cc2cccs2)S(=O)(=O)c2ccc(-n3cnnn3)cc2)cc1OC,-6.7%,11.6µM*,?,-19.3,-19.5%,-18.9%
Cc1cc(Br)ccc1OCCCCNCCO,0.0%,23.1µM*,20.6µM*,-29.9,0.0%,-69.2%
CCN(CC(=O)Nc1c(F)cccc1F)C(=O)/C=C/c1ccc2c(c1)OCO2,9.0%,-47.4%,1.1%,-1.4,22.4%,0.0%
COc1ccc(CSCC(=O)N/N=C/c2ccccc2O)cc1,257.0%,2.91µM*,2.59µM*,115.4,-21.7%,-18.7%
Cn1ccnc1Sc1cc(NCCCO)c([N+](=O)[O-])c2nonc12,-2.4%,3.26µM*,5.17µM*,-100.9*,?,-26.4%
CCc1ccc(-c2nc(CSCC(=O)N3CCN(c4ccccn4)CC3)c(C)o2)cc1,-3.0%,23.1µM*,18.4µM*,?,?,-29.9%
COc1ccc(S(=O)(=O)N(Cc2ccccc2)Cc2nc(-c3ccccc3)no2)cc1,-2.3%,14.6µM*,18.4µM*,-15.5,3.0%,-2.5%
O=Cc1ccc([B-](F)(F)F)s1,1.4%,10.9%,0.7%,5.9,9.2%,-10.4%
Cc1ccc(C)c2[nH]c(=O)c(CN(CC3CCCO3)C(=O)NC3CCCCC3)cc12 (stereo not drawn),-3.0%,23.1µM*,?,-25.8,-11.2%,-43.4%
Cc1ccc(C)c(NC(=S)N2CCN(c3ccccn3)CC2)c1,4.0%,-0.2%,-6.8%,-5.6,14.5%,4.2%
COc1ccc(C(=O)NC(c2ccccc2Cl)c2cc(Cl)c3cccnc3c2O)cc1 (stereo not drawn),nt,8.2µM*,13µM*,nt,10µM*,11.2µM*
CCC(=O)N1CCc2cc(Br)cc(S(=O)(=O)CCC(=O)Nc3ccc(C)c(C)c3)c21,nt,12.1%,1.1%,nt,-12.9%,-3.4%
C=CCNc1nc(Cl)nc(Nc2ccc([N+](=O)[O-])cc2)n1,4.2%,0.4%,14.3%,13.0,10.1%,11.1%
Cc1ccc(S(=O)(=O)N2CCCC2CNC(=O)C(=O)Nc2ccccc2)cc1 (stereo not drawn),1.2%,29.1µM*,?,?,2.6%,-34.5%
O=C(O)c1ccccc1C(=O)Nc1nc(-c2ccc3ccccc3c2)cs1,-7.0%,3.1%,-3.3%,0.8,10.3%,6.0%
CCOc1ccc(C(c2c(O)cc(C)n(Cc3ccco3)c2=O)N2CCN(c3ccccc3)CC2)cc1 (stereo not drawn),nt,?,?,nt,-2.2%,-17.1%
Cc1cc2cc(CCNC(=O)c3ccc(S(=O)(=O)N4CCCC4)cc3)c(=O)[nH]c2cc1C,-12.9%,18.4µM*,20.6µM*,-27.5,?,-2.5%
Cc1ccc(S(=O)(=O)CCC(=O)OCc2nnc(-c3ccc([N+](=O)[O-])cc3)o2)cc1,nt,0.1%,-4.5%,17.8,0.0%,-1.3%
CCn1c(SCc2ccccc2Cl)nc2nc3c(cc2c1=O)CCCC3,-10.6%,16.4µM*,23.1µM*,?,0.2%,-12.4%
O=C(c1ccc(S(=O)(=O)Nc2ccccc2F)cc1)N1CCN(c2ccccn2)CC1,3.0%,?,?,24.5,-16.6%,-31.2%
CSc1ccc(CNC(=O)Cc2ccc(NC(=O)C3=C(C)OCCS3)cc2)cc1,-1.0%,2.91µM*,2.91µM*,23.1,-15.7%,-4.4%
CCC(CC)C(=O)Nc1c2c(nn1-c1ccc(F)cc1)CS(=O)(=O)C2,-0.1%,16.6%,2.1%,5.1,-0.8%,-0.7%
O=C1N[C@H](Cc2ccccc2)COC(=O)[C@@H](Cc2ccc(F)cc2)C/C=C\C[C@H]1CC(=O)N(CCO)Cc1ccccc1,-1.2%,?,25.9µM*,-59.1*,?,3.4%
CCC1COCCS(=O)(=O)N1Cc1ccccc1C (stereo not drawn),-1.6%,-4.5%,?,2.0,-14.9%,-1.1%
SMILES,S-ASM inh,DT40 TDP1 CPT,TDP1 cell noCPT,IL-1B inflam inh,TGFb SMAD3 inh,HepG2 viability
COc1ccc(OC)c(Cc2nnc(CCC(=O)NC3CCCCCCC3)o2)c1,1.6%,?,?,-8.5,-2.3%,8.6%
CN1CCN(S(=O)(=O)c2cccc(C(=O)Nc3sc4c(c3-c3nc5ccccc5[nH]3)CCCC4)c2)CC1,?,14.6µM*,13µM*,42.1,-15.6%,-5.2%
O=C(CCl)NC1(C(=O)O)CCCC1,nt,5.4%,-4.3%,-1.5,-6.6%,-14.4%
CCC(=O)NC(NC(=S)Nc1ccccc1Br)C(Cl)(Cl)Cl (stereo not drawn),-1.3%,5.4%,-28.5%,10.5,-17.0%,4.7%
COc1cccc(CN2CCC2(C)C(=O)Nc2cnc3ccccc3c2)c1F (stereo not drawn),nt,?,18.4µM*,0.0,-0.2%,-15.3%
O=C(O)Cc1sc(=O)[nH]c1O,1.0%,-18.2%,-25.7%,7.4,3.2%,-19.9%
CC1(C(=O)Nc2cccc(C#N)c2)CCN1C(=O)C1(c2ccccc2)CC1 (stereo not drawn),nt,5.17µM*,?,21.1,0.1%,-5.2%
Cc1c(Cl)ccc2sc(N3CCN(C(=O)CS(=O)(=O)c4ccccc4)CC3)nc12,nt,6.51µM*,4.11µM*,nt,10µM*,-43.0%
CCOC(=O)c1sc(NC(=O)c2cc3n(n2)C(C(F)(F)F)CC(c2ccccc2)N3)c(C(=O)OCC)c1C (stereo not drawn),-2.1%,1.8%,-5.4%,0.9,10.7%,-35.7%
CN(C)S(=O)(=O)c1ccc2c(c1)C(=O)c1cc(S(=O)(=O)N(C)C)ccc1CC2,0.0%,nt,nt,nt,4.2%,4.3%
CCCCCNC(=O)c1cc2c(=O)n3ccccc3nc2n1C,nt,?,?,nt,?,-0.4%
COC(=O)c1ccccc1NC(=O)CSc1ncn[nH]1,0.9%,14.5%,-9.7%,6.2,-0.3%,35.0%
O=C1CCC(OCc2ccccc2)CCN1CC[C@@H](Sc1ccccc1)c1ccccc1 (stereo partly drawn),nt,?,?,11.4,nt,nt
